PME-1 inh = PME-1 (human) inhibition; Q9Y570; recombinant PME-1, FP-Rh probe fluorescence polarization; inhibition, % at 5.9 µM; 320,000 compounds, 0.53% hits; AID 2130;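 active means inhibition above the campaign mean of all compounds plus 3 SD, cut at about 26% in these data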;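 further: competitive labeling of PME-1 active site by serine hydrolase directed probe; 0% = PME-1 with DMSO and 100% = wells lacking PME-1 enzyme; inhibitors block probe labeling so polarization falls and inhibition rises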
pPAFAH FP inh = pPAFAH (human) enzyme inhibition; Q13093; recombinant pPAFAH, FP-rhodamine probe fluorescence polarization; inhibition, % at 3.39 µM; 330,000 compounds, 1.5% hits; AID 463082;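 active means inhibition above the mean inhibition across the screen plus 3 SD, cut at about 25% in these data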;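 further: inhibitors block binding of the rhodamine activity-based probe so polarization drops; 0% = enzyme with DMSO and 100% = wells lacking pPAFAH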
Target sequence (Q13093 whole entry, looked up): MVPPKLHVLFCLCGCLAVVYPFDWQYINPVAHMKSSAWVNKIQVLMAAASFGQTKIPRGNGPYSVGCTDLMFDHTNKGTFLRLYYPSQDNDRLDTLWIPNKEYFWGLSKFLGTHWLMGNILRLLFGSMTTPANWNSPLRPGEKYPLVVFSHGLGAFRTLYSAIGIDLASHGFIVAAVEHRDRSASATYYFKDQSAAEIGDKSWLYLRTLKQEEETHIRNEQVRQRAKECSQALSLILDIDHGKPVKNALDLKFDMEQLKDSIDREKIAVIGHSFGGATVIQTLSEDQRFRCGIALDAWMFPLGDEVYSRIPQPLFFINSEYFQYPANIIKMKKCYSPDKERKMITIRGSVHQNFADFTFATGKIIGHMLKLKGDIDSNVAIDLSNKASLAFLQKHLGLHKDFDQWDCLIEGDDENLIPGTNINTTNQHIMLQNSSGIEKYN
Fam108B inh = Fam108B inhibition, counter-screen for RBBP9 inhibitors | inhibition, % at 9.51 µM | recombinant Fam108B, FP-Rh probe fluorescence polarization | 300,000 compounds, 0.33% hits | AID 1947;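 active means inhibition above the screen mean inhibition plus 3 SD, computed separately per campaign, cut at about 18% in these data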;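 further: inhibitors lower polarization as less probe binds the enzyme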
PAFAH1B2 FP inh = PAFAH1B2 (human) inhibition | 340,000 compounds, 1.2% hits | inhibition, % at 3.39 µM | recombinant PAFAH1B2, FP-rhodamine activity probe, fluorescence polarization;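 active means inhibition above the mean of all tested compounds plus 3 SD, cut at about 24% in these data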;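 further: 0% = enzyme with DMSO and 100% = wells lacking PAFAH1B2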
PAFAH2 inh = PAFAH2 (human) inhibition; Q99487; recombinant PAFAH2, FP-rhodamine activity probe, fluorescence polarization; inhibition, % at 3.39 µM; 340,000 compounds, 0.99% hits;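 active means inhibition above the mean over all tested compounds plus 3 SD, cut at about 30% in these data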;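 further: inhibitors block probe labeling of enzyme so polarization drops; 0% = enzyme with DMSO and 100% = wells lacking PAFAH2 protein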
PAFAH1B3 FP inh = blocks human PAF acetylhydrolase 1B catalytic subunit 3; Q15102; recombinant PAFAH1B3, FP-rhodamine probe, fluorescence polarization; inhibition, % at 3.39 µM; 340,000 compounds, 0.28% hits;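 active means inhibition above the screen-wide average of all tested compounds plus 3 SD, cut at about 25% in these data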;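 further: 0% = enzyme with DMSO only and 100% = wells lacking PAFAH1B3 protein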
Target sequence (Q15102 whole entry, looked up): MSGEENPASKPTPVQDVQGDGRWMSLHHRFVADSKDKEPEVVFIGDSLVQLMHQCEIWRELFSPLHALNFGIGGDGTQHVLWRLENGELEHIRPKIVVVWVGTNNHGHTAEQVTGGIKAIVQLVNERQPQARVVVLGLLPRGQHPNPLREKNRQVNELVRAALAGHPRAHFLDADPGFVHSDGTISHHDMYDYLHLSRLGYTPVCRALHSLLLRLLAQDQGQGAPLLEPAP
PAFAH2 FP conf = PAFAH2 (human) inhibition, confirmed; AID 493030; inhibition, % at 3.39 µM; shares compounds with PAFAH2 inh; recombinant PAFAH2, FP-rhodamine activity probe, fluorescence polarization; 2,300 compounds, 65% hits;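 active means mean inhibition over three repeats above a set limit taken from the earlier primary screen, cut at about 30% in these data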;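 further: inhibitor blocks binding of rhodamine activity probe so polarization falls; 0% = enzyme with DMSO and 100% = wells lacking PAFAH2 protein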
Numbers without * were called inactive; ! = not confirmed by another sample. Only some compounds are listed: those with a hit (about 2.8% of all), similar ones and a draw of the others.

Screening Cn1nccc1C(=O)OCC(=O)Nc1ccccc1 returned PAFAH1B2 FP inh -3, PAFAH2 inh 40*, PAFAH1B3 FP inh -4 and PAFAH2 FP conf 28.
Screening CCc1cnccc1CCC(=O)Nc1ccccc1C returned PME-1 inh -1, pPAFAH FP inh 0, Fam108B inh 6, PAFAH1B2 FP inh 3, PAFAH2 inh 10 and PAFAH1B3 FP inh -3.
`Cn1ccc(C(=O)OCC(=O)Nc2ccccc2)n1` gave PAFAH1B2 FP inh 1, PAFAH2 inh 73*, PAFAH1B3 FP inh 7 and PAFAH2 FP conf 78*.
For O=C(CNc1cccc(F)c1)Nc1cccc(S(=O)(=O)N2CCCCC2)c1 the results were PAFAH1B2 FP inh 3, PAFAH2 inh 1 and PAFAH1B3 FP inh 0.
COc1cc2ccccc2cc1C(=O)NC1CCC(C)CC1 (centres undefined) was read as pPAFAH FP inh -3, PAFAH1B2 FP inh 4, PAFAH2 inh 6 and PAFAH1B3 FP inh 4.
For O=S(=O)(c1ccccc1)[C@@]1(c2ccccc2)C[C@@H]2ON=C(c3cccc(-c4ccccc4)c3)[C@@H]2C1 the results were PME-1 inh -10, pPAFAH FP inh 2, Fam108B inh -8, PAFAH1B2 FP inh 2, PAFAH2 inh -4 and PAFAH1B3 FP inh -12.
COc1ccc(CNc2nnnn2C)c(OC)c1 was read as PME-1 inh -2, pPAFAH FP inh 3, Fam108B inh 0, PAFAH1B2 FP inh 1, PAFAH2 inh 10 and PAFAH1B3 FP inh 4.
`COC(=O)c1ccc(CNC(=O)COC(=O)c2ccc(N(C)C)cc2)cc1` gave PME-1 inh 2, pPAFAH FP inh 6, Fam108B inh -1, PAFAH1B2 FP inh 8, PAFAH2 inh 44*, PAFAH1B3 FP inh 9 and PAFAH2 FP conf 40*.
For Cc1ccc(NC(=O)c2ccccc2NS(=O)(=O)c2ccc(Cl)s2)cc1 the results were PME-1 inh 5, pPAFAH FP inh 9, Fam108B inh 10, PAFAH1B2 FP inh 11, PAFAH2 inh 71*, PAFAH1B3 FP inh 1 and PAFAH2 FP conf 74*.
Screening COc1ccc(CN2CCN(Cc3ccc(CO)o3)CC2CCO)cc1C (centres undefined) returned PME-1 inh 2, pPAFAH FP inh -4, Fam108B inh -3, PAFAH1B2 FP inh 2, PAFAH2 inh 6 and PAFAH1B3 FP inh -1.
Cc1c(Cl)cccc1NC(=O)COC(=O)C12CC3CC(CC(O)(C3)C1)C2 was read as PME-1 inh 2, pPAFAH FP inh -2, PAFAH1B2 FP inh -1, PAFAH2 inh 43*, PAFAH1B3 FP inh 4 and PAFAH2 FP conf 16.
For COc1ccc(/C=C/C(=O)OCC(=O)Nc2c(C)cccc2C)cc1 the results were PME-1 inh 1, pPAFAH FP inh 7, Fam108B inh -1, PAFAH1B2 FP inh 6, PAFAH2 inh 63*, PAFAH1B3 FP inh 5 and PAFAH2 FP conf 65*.
O=C(COC(=O)c1ccc2ncsc2c1)NCc1ccc(Cl)cc1 was read as PME-1 inh -2, pPAFAH FP inh 1, PAFAH1B2 FP inh 5, PAFAH2 inh 39*, PAFAH1B3 FP inh 2 and PAFAH2 FP conf 25.
`Nc1cc(N)cc(C(=O)OCC(=O)Nc2cc(S(=O)(=O)N3CCCCC3)ccc2Cl)c1` gave PME-1 inh 8, pPAFAH FP inh 8, Fam108B inh 5, PAFAH1B2 FP inh 0, PAFAH2 inh 31*, PAFAH1B3 FP inh 7 and PAFAH2 FP conf 13.
`CC(=O)Nc1cccc(NC(=O)Cc2cccs2)c1` gave PME-1 inh -4, pPAFAH FP inh 11, Fam108B inh -6, PAFAH1B2 FP inh -2, PAFAH2 inh 1 and PAFAH1B3 FP inh 9.
For O=C1c2ccccc2[C@@H]2C[C@@H](O)[C@H](Nc3ccccc3-c3ccccc3)CCN12 the results were pPAFAH FP inh 4, PAFAH1B2 FP inh 6, PAFAH2 inh -1 and PAFAH1B3 FP inh 2.
`CNc1ncnc(Sc2nc(N)nc3nc[nH]c23)c1[N+](=O)[O-]` gave PAFAH1B2 FP inh -1, PAFAH2 inh 6 and PAFAH1B3 FP inh 3.
`N#C/C(=C\c1ccc(O)c(O)c1)S(=O)(=O)c1ccccc1` gave PME-1 inh 7, pPAFAH FP inh 11, Fam108B inh 5, PAFAH1B2 FP inh 14, PAFAH2 inh 64*, PAFAH1B3 FP inh 17 and PAFAH2 FP conf 49*.
For CCN(CC)S(=O)(=O)c1ccc(/C=C/C(=O)OCC(=O)NCc2ccc3c(c2)OCO3)cc1 the results were PME-1 inh 1, pPAFAH FP inh 14, Fam108B inh -1, PAFAH1B2 FP inh 4, PAFAH2 inh 48*, PAFAH1B3 FP inh 4 and PAFAH2 FP conf 30*.
O=C(c1cccc(Oc2ccc([N+](=O)[O-])cc2Cl)c1)N1CCCCC1 was read as PME-1 inh 11, pPAFAH FP inh 19, Fam108B inh 6, PAFAH1B2 FP inh 1, PAFAH2 inh -2 and PAFAH1B3 FP inh 2.
C=C(C)COc1ccc2c(C)c(CC(=O)N3C[C@H]4C[C@@H](C3)c3cccc(=O)n3C4)c(=O)oc2c1C was read as PME-1 inh -4, pPAFAH FP inh 11, Fam108B inh 0, PAFAH1B2 FP inh 10, PAFAH2 inh 3 and PAFAH1B3 FP inh 8.
For COc1ccc(CNC(=O)Cc2ccc(NC(=O)C3=C(C)OCCS3)cc2)cc1 the results were PME-1 inh 0, pPAFAH FP inh 24, Fam108B inh -4, PAFAH1B2 FP inh -3, PAFAH2 inh 2 and PAFAH1B3 FP inh -2.
CSc1nc2[nH]c(=O)n(O)c(=O)c2n1Cc1ccccc1 was read as PAFAH1B2 FP inh 13, PAFAH2 inh 37*, PAFAH1B3 FP inh -6 and PAFAH2 FP conf 8.
For CC(C)(C)C(=O)Nc1cc(C(F)(F)F)ccc1N1CCOCC1 the results were PME-1 inh -1, pPAFAH FP inh 5, Fam108B inh -4, PAFAH1B2 FP inh 2, PAFAH2 inh 3 and PAFAH1B3 FP inh -2.
For COc1ccc(/C=C2/C(=O)C(C)(C(C)C)CCC2C)cc1 (centres undefined) the results were PME-1 inh -6, pPAFAH FP inh 2, Fam108B inh 0, PAFAH1B2 FP inh 7, PAFAH2 inh 3 and PAFAH1B3 FP inh 4.
For COc1ccccc1Nc1nc(N)nc(CSC(=S)N2CCCCC2)n1 the results were PME-1 inh 5, pPAFAH FP inh 0, Fam108B inh 0, PAFAH1B2 FP inh 1, PAFAH2 inh 37*, PAFAH1B3 FP inh 2 and PAFAH2 FP conf 26.
`CN(C)c1cccc(C(=O)OCC(=O)NCc2ccco2)c1` gave PME-1 inh 9, pPAFAH FP inh 9, Fam108B inh 1, PAFAH1B2 FP inh -1, PAFAH2 inh 57*, PAFAH1B3 FP inh -6 and PAFAH2 FP conf 44*.

Screening results from PubChem.
